Results on 49 molecules are retold here after PubChem BioAssay AID1851 (National Center for Advancing Translational Sciences (NCATS), 2009).

SMILES strings stand for the structures. Where “and” joins values, the source holds several entries; their conditions need not be identical. Equal values may be shown once. The campaign covered roughly 16,000 compounds. About 5,800 (36%) were called active. Another 23% or so got no clear call; they are omitted. The call rests on the fitted dose curve; in most records, active means well fitted curve in the direction sought with a large enough effect; inconclusive means small, poorly fitted or top-dose-only effect, or effect the other way; inactive means no such curve, though single readings can be large or run the other way. This is one part of the list. Some structures have more than one record in an assay (separate samples or runs), and their calls can disagree.
On the % scale 0 is the no-effect control and ±100 the full control effect.

For the experiment, the target named is Cytochrome P450 2C19 (Homo sapiens) (UniProt P33261). As to the kind of experiment: Cytochrome panel assay with activity outcomes. Conditions: recombinant CYP, pro-luciferin dealkylation, luminescence, p450-cyp2c19; series mostly up to 57.1 µM; activity, negative = inhibition: at the top concentration.
Cytochrome P450 2C19 (Homo sapiens), sequence (P33261 whole entry, looked up): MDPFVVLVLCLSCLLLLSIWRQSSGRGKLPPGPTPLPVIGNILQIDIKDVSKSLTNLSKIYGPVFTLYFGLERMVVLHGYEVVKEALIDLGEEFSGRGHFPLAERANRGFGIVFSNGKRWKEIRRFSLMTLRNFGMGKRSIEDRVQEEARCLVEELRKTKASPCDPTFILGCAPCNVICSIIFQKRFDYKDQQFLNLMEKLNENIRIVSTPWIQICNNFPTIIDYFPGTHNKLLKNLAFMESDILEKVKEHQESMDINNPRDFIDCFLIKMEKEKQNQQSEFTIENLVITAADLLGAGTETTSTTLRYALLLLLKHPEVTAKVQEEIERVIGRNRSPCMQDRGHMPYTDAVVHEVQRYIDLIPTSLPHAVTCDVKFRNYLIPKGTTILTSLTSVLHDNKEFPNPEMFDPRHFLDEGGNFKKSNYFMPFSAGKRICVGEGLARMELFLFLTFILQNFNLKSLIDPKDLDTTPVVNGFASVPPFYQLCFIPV
The AC50 is the concentration at which the activity in the assay is half-maximal. As for `CN(Cc1ccco1)c1ncncc1-c1ccccc1Cl`, the AC50 was 0.794 µM (active).

As to `O=C(CCn1c(=O)[nH]c2ccsc2c1=O)Nc1ccc(F)c(F)c1`, the “activity, negative = inhibition” value is -13.9% (inactive).

With `O=c1ccc2cc(O)c(O)cc2o1`, the activity, negative = inhibition is -12.2% [at 25.6 µM] (inactive).

As to `CC[C@](N)(CCC(=O)O)C(=O)O`, the “activity, negative = inhibition” value was -20.8% (inactive).

Regarding `C[C@@H]1C[C@H](OC(=O)[C@@H](O)c2ccccc2)CC(C)(C)N1C`, the activity, negative = inhibition is 37.5% [at 25.6 µM] (inactive).

In the case of `O=C(CCn1c(=S)[nH]c2ccccc2c1=O)NCCCN1CCOCC1`, the “activity, negative = inhibition” value was -13.4% (inactive).

Regarding `CSC(=N)N`, the AC50 result was “inactive and 631 nM (active)”.

In the case of `O=C1Nc2ccccc2C1=Nc1cccc2ncccc12`, the activity, negative = inhibition was 27.9% [at 11.4 µM] (inactive).

In the case of `CC(=O)OC[C@H]1O[C@@H](O/N=C(\C)CCN2CCCCc3nc(C)c(C)cc32)[C@H](OC(C)=O)[C@@H](OC(C)=O)[C@H]1OC(C)=O`, the activity, negative = inhibition was -0.342% [at 11.4 µM] (inactive).

For the molecule `CCSc1nnc(NC(=O)CSc2nc3c(cc2C#N)CCCC3)s1`, the AC50 was 2.82 µM (active).

As for `CN1CCc2c(sc3c2c(=O)n(-c2ccccc2)c2nncn32)C1`, the “activity, negative = inhibition” value is -9.84% (inactive).

In the case of `Clc1ccc(Cc2nc(-c3cccnc3)no2)cc1`, the AC50 was 1.78 µM (active).

Consider `CCOC(=O)C1CCCN(C(=O)CSCc2ccccc2)C1` (centres undefined), for which the AC50 was 11.2 µM (active).

Turning to `Cc1ccc(OCc2ccc(C(=O)Nc3nccs3)o2)cc1C`, the AC50 is 2.51 µM (active).

Take `O=C(O)c1ccc(C(=O)c2ccccc2)c(C(=O)O)c1`: the activity, negative = inhibition is 33.3% [at 11.4 µM] (inactive).

Take `FC(F)(F)c1ccccc1-c1nc(NCCN2CCOCC2)c2ccccc2n1`: the “activity, negative = inhibition” value is -29.9% (inactive).

Take `CCC(=O)Nc1ccc(/C(C)=N\NS(=O)(=O)c2ccc(C)cc2)cc1`: the AC50 is 3.98 µM (active).

As for `CC[C@](N)(C(=O)O)C(C)C`, the activity, negative = inhibition was 31.3% [at 11.4 µM] (inactive).

As for `c1ccc(Nc2ncnc3ccc(-c4ccoc4)cc23)cc1`, the AC50 is 2 µM (active).

`Cc1cc(C=O)c(C)n1-c1ccc(NC2CCCC2)c([N+](=O)[O-])c1`: the AC50 was 6.31 µM (active).

As for `Cc1cc(=O)n2c3ccccc3n(CC(O)CN3CCCCC3)c2c1C#N` (centres undefined), the “activity, negative = inhibition” value is -17.8% (inactive).

`CN(C)C=Nc1ccc2nn(-c3ccccc3)nc2c1`: the AC50 is 17.8 µM (active).

Turning to `CCSc1ncnc2c1sc1nc(-c3ccco3)c3c(c12)CC(C)(C)OC3`, the “activity, negative = inhibition” value is 6.2% (inactive).

Consider `Cc1cccc(CNc2nc(-c3ccc4c(c3)OCO4)nc3ccccc23)c1`, for which the AC50 was 3.16 µM (active).

As to `CNc1ncnc2ccc(-c3ccccc3C#N)cc12`, the “activity, negative = inhibition” value was -33.6% (inactive).

On to `COc1ccc(CNC(C)(C)C)cc1Cl`, for which the “activity, negative = inhibition” value was -4.36% (inactive).

Regarding `CCC/C=C(\CCC)C(NC(=O)Cc1ccccc1)c1ccc(C(=O)OC)cc1` (centres undefined), the AC50 is 2.51 µM (active).

On to `COc1ccccc1N/C(=N/S(=O)(=O)c1ccc(C)cc1)c1ccc(Cl)cc1`, for which the AC50 was 4.47 µM (active).

In the case of `CC(=O)OC[C@@H]1O[C@@H](O/N=C2/C[C@@H](O)[C@@H](O)[C@@H]3[C@@H]4C(=O)N([C@@H](C)c5ccccc5)C(=O)[C@H]4CC[C@H]23)[C@H](OC(C)=O)[C@H](OC(C)=O)[C@@H]1OC(C)=O`, the activity, negative = inhibition is -3.3% [at 11.4 µM] (inactive).

In the case of `C[C@H]1CN(S(=O)(=O)c2cccc3cnccc23)CCN1`, the “activity, negative = inhibition” value is -17.5% (inactive).

With `CC1(C)CC(=O)c2c(Cc3ccccc3)n[nH]c2C1`, the AC50 is 15.8 µM (active).

For `COc1ccccc1/C=N/NC(=Nc1ccc(C)cc1)c1nc2ccccc2s1`, the “activity, negative = inhibition” value was -4.38% (inactive).

Regarding `COCCCNC(=O)C(=O)N/N=C/c1ccc(OCC(=O)Nc2cccc(Cl)c2C)c(OC)c1`, the AC50 is 31.6 µM (active).

Regarding `Cc1cccc(NC(=S)NNC(=O)CC(C)O)c1C` (centres undefined), the “activity, negative = inhibition” value was -0.296% (inactive).

Turning to `O=C(c1ccncc1)N1CCC2(CCCN(Cc3ccccc3)C2)CC1`, the “activity, negative = inhibition” value was -1.19% (inactive).

As for `Cc1cc(C)nc(Nc2n[nH]c(COc3cccc4ccccc34)n2)n1`, the “activity, negative = inhibition” value is -11.4% (inactive).

As for `CN(C)Cc1ccc(O)c(CN(C)C)n1`, the “activity, negative = inhibition” value was -0.0983% [at 11.4 µM] (inactive).

With `CCOc1ccc(/C(O)=C2/C(=O)C(=O)N(CCOCCO)C2c2cccnc2)cc1` (centres undefined), the “activity, negative = inhibition” value was -4.48% (inactive).

As to `C[C@@H](C(=O)O)[C@H]1C[C@]1(C)[C@H](NC(=O)OCc1ccccc1)c1ccccc1`, the AC50 was 7.94 µM (active).

Turning to `CCN(CC)CCNC(=O)C(C)c1nn(C)c(=O)c2ccccc12` (centres undefined), the “activity, negative = inhibition” value was -28% (inactive).

For the molecule `O=C(C1CCN(S(=O)(=O)c2cccc3nsnc23)CC1)N1CCc2ccccc21`, the AC50 is 14.1 µM (active).

In the case of `O=S(=O)(c1ccccc1)N1CCCC1c1nc2ccccc2s1` (centres undefined), the AC50 was 4.47 µM (active).

For `COc1ccc(CCNc2nc(-c3cccnc3)cs2)cc1OC`, the AC50 is 1.41 µM (active).

Turning to `Cc1ccn2cc(CSc3ccccc3N)nc2c1`, the AC50 was 2.51 µM (active).

In the case of `O=S(=O)(NCc1cc(-c2ccccc2Cl)no1)c1ccc(Cl)cc1`, the AC50 was 0.0562 µM (active).

Turning to `Cc1ccc(C(=O)N2CCN(c3cc(=O)[nH]nc3-c3ccccc3)CC2)cc1`, the AC50 was 20 µM (active).

For the molecule `C[C@@H](C(=O)NCc1ccccn1)[C@H]1C[C@]1(C)[C@H](NC(=O)OCc1ccccc1)c1ccccc1`, the AC50 was 2 µM (active).

As for `N#CC1=C(N)OC2=C(CC/C2=C\c2ccccc2)C1c1ccccc1` (centres undefined), the AC50 is 1.58 µM (active).

As for `Cc1ccc(N2C(=O)C(Cl)=C(NCc3ccccc3)C2=O)c(C)c1`, the AC50 was 3.16 µM (active).
